Results published in PubChem BioAssay (NCATS).
Records with an inconclusive call do not appear. A call without a number means that no potency is given here. Active and inactive are the calls of the source. Calls come from the whole dose curve; as a rule, active = well fitted curve in the direction sought with a large enough effect; inconclusive = small, poorly fitted or top-dose-only effect, or another doubt; inactive = no such curve, though single readings can be large; an effect the other way counts as inactive or inconclusive.

Assays:
Papain (Carica papaya) = Papain (Carica papaya) (UniProt P00784); assay: Primary qHTS assay for inhibitors of the protease papain (AID 1645873);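 note: papain turnover of Z-FR-AMC read as the AMC fluorescence gain over 10 min; series mostly up to about 50 µM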
Chain of Papain (Carica papaya) (P00784 whole entry, looked up, the tested form may be a part): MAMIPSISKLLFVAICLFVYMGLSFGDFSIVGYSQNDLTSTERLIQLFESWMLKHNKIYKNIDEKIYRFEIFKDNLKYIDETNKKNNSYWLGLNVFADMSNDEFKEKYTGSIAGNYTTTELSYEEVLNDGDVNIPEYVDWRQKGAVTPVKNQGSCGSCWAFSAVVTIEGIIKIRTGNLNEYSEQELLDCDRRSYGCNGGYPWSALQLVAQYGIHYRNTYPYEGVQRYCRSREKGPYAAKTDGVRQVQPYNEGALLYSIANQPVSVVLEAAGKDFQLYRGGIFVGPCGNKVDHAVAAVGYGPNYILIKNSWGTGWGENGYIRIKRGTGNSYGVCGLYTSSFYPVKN

[1] = Primary qHTS for inhibitors of nuclear receptor binding SET domain protein 2 (NSD2) in an isogenic RCH-ACV NSD2 p.E1099K mutant (9B) (AID 1645876); note: nearly all actives have a fitted effect of over 70% in size; note: potency is the fitted concentration of half-maximal effect
[2] = Primary qHTS for inhibitors of nuclear receptor binding SET domain protein 2 (NSD2) in an RCH-ACV wild type WT cells (2C) (AID 1645877); note: nearly all actives have a fitted effect of over 70% in size; note: potency is the fitted concentration of half-maximal effect

SMILES: CN1CCN(C2=Nc3cc(Cl)ccc3Nc3ccccc32)CC1
- Potency (Papain (Carica papaya)): inactive

SMILES: CN1CCC(=C2c3ccccc3C=Cc3ccccc32)CC1
- Potency (Papain (Carica papaya)): inactive
- Potency [1]: 23.5 µM (active)
- Potency [2]: 18.6 µM (active)

SMILES: Cc1ccc(-c2cc(C(F)(F)F)nn2-c2ccc(S(N)(=O)=O)cc2)cc1
- Potency (Papain (Carica papaya)): inactive

SMILES: CCC1(c2ccccc2)C(=O)NCNC1=O
- Potency (Papain (Carica papaya)): inactive
- Potency [1]: inactive
- Potency [2]: inactive

SMILES: CC(C)C(=O)Nc1ccc([N+](=O)[O-])c(C(F)(F)F)c1
- Potency (Papain (Carica papaya)): inactive

SMILES: CC(C)NCC(O)c1ccc(O)c(O)c1 (configuration not stated)
- Potency (Papain (Carica papaya)): inactive
- Potency [1]: inactive

SMILES: CC(CCc1ccc(O)cc1)NCCc1ccc(O)c(O)c1 (configuration not stated)
- Potency (Papain (Carica papaya)): inactive

SMILES: O=C1c2c(O)ccc(O)c2C(=O)c2c(NCCNCCO)ccc(NCCNCCO)c21
- Potency (Papain (Carica papaya)): inactive
- Potency [1]: 0.186 µM (active)
- Potency [2]: 0.132 µM (active)

SMILES: CCCCc1oc2ccccc2c1C(=O)c1cc(I)c(OCCN(CC)CC)c(I)c1
- Potency (Papain (Carica papaya)): inactive

SMILES: CC#C[C@]1(O)CC[C@H]2[C@@H]3CCC4=CC(=O)CCC4=C3[C@@H](c3ccc(N(C)C)cc3)C[C@@]21C
- Potency (Papain (Carica papaya)): inactive
- Potency [1]: 23.5 µM (active)

SMILES: CC12CC3CC(C)(C1)CC(N)(C3)C2
- Potency (Papain (Carica papaya)): inactive
- Potency [1]: inactive

SMILES: O=C(c1ccc(F)cc1)C1CCN(CCn2c(=O)[nH]c3ccccc3c2=O)CC1
- Potency (Papain (Carica papaya)): inactive
- Potency [1]: inactive
- Potency [2]: inactive

SMILES: CN1CCC(=C2c3ccccc3CC(=O)c3sccc32)CC1
- Potency (Papain (Carica papaya)): inactive
- Potency [1]: inactive

SMILES: CS(=O)(=O)Nc1ccc([N+](=O)[O-])cc1Oc1ccccc1
- Potency (Papain (Carica papaya)): inactive
- Potency [1]: inactive
- Potency [2]: inactive

SMILES: COc1ccccc1N1CCN(CC(O)COc2cccc3ccccc23)CC1 (configuration not stated)
- Potency (Papain (Carica papaya)): inactive

SMILES: O=C(C1CCCCC1)N1CC(=O)N2CCc3ccccc3C2C1 (configuration not stated)
- Potency (Papain (Carica papaya)): inactive
- Potency [1]: inactive
- Potency [2]: inactive
